Results from PubChem BioAssay (NCI).
Compounds without any hit were thinned out: in the full panel of roughly 83,000, 20% have a hit.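 Plates (96-well) were seeded with cells, treated with compound at one concentration, and incubated for 48 hours before percent growth was determined.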 The source made the active and inactive calls. Rule for the calls: active = growth percent below 10; inactive = the rest.

tested on: HS 578T breast; assay: NCI-60 one-dose screen, 48 h (100 = growth as untreated, 0 = no growth, -100 = all killed); conditions: 10 µM unless noted

Which growth does the source give for `Cc1cc(=O)oc2cc(Oc3nc(-c4ccccc4)cn4c(-c5ccccc5)cnc34)ccc12` here?
The growth was 58.6% (inactive).

With `Cc1ccc2c(n1)C[C@H](C(C)(C)O)CC[C@H]2C` as the molecule, how does the growth read?
The growth was 111% (inactive).

With `Nc1nc(N)c2c(n1)NC(c1cccc(Nc3ccnc4cc(C(F)(F)F)ccc34)c1)CC(c1ccc(Cl)cc1)=N2` (stereo unspecified) as the molecule, how does the growth read?
Its growth is 62.1% (inactive).

How did the growth turn out when `C(CCCSC1=NCCN1)CCSC1=NCCN1` was run?
The growth was 104% (inactive).

`O=S(=O)(Nc1ccc(Br)cc1)c1ccc(-c2cnc(C3CC3)o2)cc1` was tested. Which growth did it give?
Its growth is -8.02% (active).

With `Nc1n[nH]c2cccc(C#Cc3cccc(C(=O)Nc4ccc(Cl)c(C(F)(F)F)c4)c3)c12` as the molecule, how does the growth read?
Its growth is 53.3% (inactive).

How did the growth turn out when `NC(=N\N=C/c1ccc(Cl)cc1Cl)/C(N)=N\N=C/c1ccc(Cl)cc1Cl` was run?
The growth was 33.2% (inactive).

For `COc1cc(C(=O)/C=C/c2c(-c3cccs3)nc3sc(C)cn23)cc(OC)c1OC`, which growth is on record?
Its growth is -16.2% (active).

Which growth does the source give for `Nc1nc(=O)n([C@H]2CC=C(CO)O2)cc1F` here?
The growth was 83.6% (inactive).

How did the growth turn out when `COc1ccc(Nc2nccc(Nc3ccc4[nH]ncc4c3)n2)cc1` was run?
The growth was 46.7% (inactive).

For `Cc1[nH]c(C(=O)Nc2ccccc2OC2CCNC2)c(Cl)c1Cl` (stereo unspecified), which growth is on record?
Its growth is 93.2% (inactive).

How did the growth turn out when `CCN1CCN(CCOc2ccc(CNc3ccc4nc(CCC5CCCCC5)[nH]c4c3)cc2)CC1` was run?
Its growth is 65% (inactive).

With `O=C1NCCS(=O)(=O)/C1=C\C=C\c1cccc(C(F)(F)F)c1` as the molecule, how does the growth read?
Its growth is 51.1% (inactive).

`CCCCCCCCCCCCCC[n+]1ccc2c(C)c3c(c(C)c2c1)c1cc(O)ccc1n3CC` was tested. Which growth did it give?
The growth was -41.3% (active).

With `CCCc1cc(CCC)n2nc(N)nc2n1` as the molecule, how does the growth read?
The growth was 103% (inactive).

How did the growth turn out when `O=S(=O)(c1ccc(NCSc2nc3ccccc3s2)cc1)c1ccc(NCSc2nc3ccccc3s2)cc1` was run?
Its growth is 90.6% (inactive).

With `COc1cc(/C=C2\CN(S(=O)(=O)c3ccc(C)cc3)C/C(=C\c3cc(CN4CCCC4)c(O)c(OC)c3)C2=O)cc(CN2CCCC2)c1O` as the molecule, how does the growth read?
The growth was 9.95% (active).

`Cc1cccc(CN(Nc2ccccc2)c2ccccc2)n1` was tested. Which growth did it give?
The growth was 109% (inactive).

With `O=C(NS(=O)(=O)c1ccccc1)n1cc(-c2ccncc2)c(-c2cc(O)cc(Cl)c2)n1` as the molecule, how does the growth read?
Its growth is 104% (inactive).

Which growth does the source give for `CCCCN(CCC#N)C(N)=O` here?
Its growth is 105% (inactive).

`CCOC(=O)/C(=C/c1ccc([N+](=O)[O-])cc1)C(=O)c1ccccc1` was tested. Which growth did it give?
Its growth is 33.2% (inactive).

`N#Cc1c(-c2ccc(F)cc2)cc(-c2cccc(Cl)c2)[nH]c1=O` was tested. Which growth did it give?
The growth was 46% (inactive).

With `O=C(Nc1cccc(Cn2c(=O)[nH]c3ccc(Oc4ncccn4)cc3c2=O)c1)c1cccc(Cl)c1` as the molecule, how does the growth read?
The growth was 73.7% (inactive).

`O=C1c2c(c3c4cccnc4[nH]c3c3ccc4ccccc4c23)C(=O)N1O` was tested. Which growth did it give?
The growth was 70.9% (inactive).

For `COC(=O)c1nc(-c2ccccc2)oc1S(=O)(=O)N1CCN(c2ccc(OC)cc2)CC1`, which growth is on record?
The growth was 89.2% (inactive).

How did the growth turn out when `O=C1c2ccccc2-c2c1c1ccncc1c(=O)n2CCCn1ccnc1` was run?
The growth was 60.8% (inactive).

How did the growth turn out when `COc1cc(-c2c(-c3ccccc3)c[nH]c2C(=O)NCCCO)c(OC)c2c1OCO2` was run?
Its growth is 92.9% (inactive).

With `C=C(C)Cn1c(SCC(=O)c2cccs2)nc2sc3c(c2c1=O)CCCC3` as the molecule, how does the growth read?
The growth was 65.3% (inactive).

How did the growth turn out when `CNC1=C([N+](=O)[O-])C(c2ccc(OC)cc2)C(C#N)=C(c2ccc[nH]2)O1` (stereo unspecified) was run?
The growth was 98.1% (inactive).

`Cn1cc(-c2nc(-c3c[nH]c4c(Cl)nccc34)cs2)c2ccccc21` was tested. Which growth did it give?
Its growth is 108% (inactive).

For `N/C(=N\c1nc2ccccc2s1)NC(=O)Nc1ccccc1`, which growth is on record?
The growth was 27.8% (inactive).

Which growth does the source give for `C#Cc1ccc(NC(=O)Cc2ccc(/C=C/C(=O)c3nccn3C)cc2)cc1` here?
The growth was 35.7% (inactive).

`Cc1cc2c(C(C)C)c(O)c(O)c(/C=N/O)c2c(O)c1-c1c(C)cc2c(C(C)C)c(O)c(O)c(/C=N/O)c2c1O` was tested. Which growth did it give?
Its growth is 41.9% (inactive).

How did the growth turn out when `O=C(Nc1ccc2[nH]ncc2c1)c1csc(Nc2ccccc2)n1` was run?
Its growth is 38.3% (inactive).

How did the growth turn out when `COC(=O)c1nc(-c2ccccc2)oc1S(=O)(=O)NCC(c1ccc(Cl)cc1)N1CCCCC1` (stereo unspecified) was run?
The growth was 100% (inactive).

`O=C(Nc1ccc(Oc2cccc(F)c2)c(Cl)c1)c1cnccn1` was tested. Which growth did it give?
Its growth is 27.8% (inactive).

Which growth does the source give for `COc1ccc(Nc2nc(Nc3cc(C)[nH]n3)c3cc(OC)c(OC)cc3n2)cc1` here?
Its growth is -63.1% [20 µM] (active).

`COC(=O)c1cc(-c2ccc(OC)c(OC)c2)[nH]c1N/N=C/c1c(Cl)cccc1Cl` was tested. Which growth did it give?
Its growth is 14.3% (inactive).

How did the growth turn out when `CC(C)=CCC[C@](C)(O)C1CC[C@]2(C)[C@@H]1CC[C@@H]1[C@@]3(C)CC/C(=N\OCCC#N)C(C)(C)[C@@H]3CC[C@]12C` (stereo partly specified) was run?
The growth was 92.9% (inactive).

How did the growth turn out when `N#C/C(=C\c1cccc2cnccc12)N1N=NC2C=CC=CC21` (stereo unspecified) was run?
The growth was 24.2% (inactive).

tested on: NCI/ADR-RES ovarian; assay: as above; conditions: 10 µM unless noted

`O=C1NCCS(=O)(=O)/C1=C\C=C\c1cccc(C(F)(F)F)c1` was tested. Which growth did it give?
Its growth is -37.5% (active).

`CCCCCCCCCCCCCC[n+]1ccc2c(C)c3c(c(C)c2c1)c1cc(O)ccc1n3CC` was tested. Which growth did it give?
The growth was 59.9% (inactive).

How did the growth turn out when `O=C(NS(=O)(=O)c1ccccc1)n1cc(-c2ccncc2)c(-c2cc(O)cc(Cl)c2)n1` was run?
Its growth is 97.3% (inactive).

How did the growth turn out when `CCOC(=O)/C(=C/c1ccc([N+](=O)[O-])cc1)C(=O)c1ccccc1` was run?
Its growth is 25.7% (inactive).

`COc1cc(-c2c(-c3ccccc3)c[nH]c2C(=O)NCCCO)c(OC)c2c1OCO2` was tested. Which growth did it give?
The growth was 106% (inactive).

Which growth does the source give for `COC(=O)c1cc(-c2ccc(OC)c(OC)c2)[nH]c1N/N=C/c1c(Cl)cccc1Cl` here?
Its growth is 26.8% (inactive).
